According to PubChem BioAssay (NCI):
This is part of a sample that, as a whole, favours compounds with a hit. Of some 83,000 tested, about 20% had one in any assay.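 Testing used 96-well plates and a 48-hour single-concentration exposure. Example: -40 means 40% of the starting cells died.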 Unmarked numbers belong to inactive results. Activity calls are given as the source filed them. Rule for the calls: active = growth percent below 10; inactive = the rest.

Legend:
Test in all cases: NCI-60 one-dose screen, 48 h (100 = growth as untreated, 0 = no growth, -100 = all killed)
Settings in all cases: 10 µM unless noted
[1] = system: NCI-H23 lung
[2] = system: NCI-H226 lung
[3] = system: NCI-H322M lung
[4] = system: HOP-62 NSCLC
[5] = system: NCI-H460 lung
[6] = system: HOP-92 NSCLC
[7] = system: 786-0 renal
[8] = system: COLO 205 colon
[9] = system: DU-145 prostate
[10] = system: K-562 leukemia
[11] = system: MALME-3M melanoma
[12] = system: MDA-MB-231 breast
[13] = system: RXF 393 renal
[14] = system: SF-268 CNS
[15] = system: SF-295 CNS
[16] = system: M14 melanoma
[17] = system: SF-539 CNS
[18] = system: A549/ATCC NSCLC
[19] = system: UACC-257 melanoma
[20] = system: NCI-H522 lung

SMILES | growth [1] | growth [2] | growth [3] | growth [4] | growth [5] | growth [6] | growth [7] | growth [8] | growth [9] | growth [10] | growth [11] | growth [12] | growth [13] | growth [14] | growth [15] | growth [16] | growth [17] | growth [18] | growth [19] | growth [20]
COC(=O)[C@H](Cc1cn(C)cn1)NC(=O)[C@H](CC(C)C)NC(=O)Nc1cc(C(F)(F)F)cc(C(F)(F)F)c1 | -84.5% [100 µM] (active) | -54.7% [100 µM] (active) | -97.8% [100 µM] (active) | -100% [100 µM] (active) | -59.8% [100 µM] (active) | -98.2% [100 µM] (active) | -94.9% [100 µM] (active) | -84.4% [100 µM] (active) | -100% [100 µM] (active) | -65.4% [100 µM] (active) | -93.5% [100 µM] (active) | -94% [100 µM] (active) | -89.3% [100 µM] (active) | -92.8% [100 µM] (active) | -96.5% [100 µM] (active) | -95.2% [100 µM] (active) | – | – | – | –
COc1cc2ccc(C(C)=O)cc2cc1OC | 99.5% | 81.4% | 104% | 81.8% | 100% | 86% | 107% | 97.1% | 111% | 118% | 107% | 109% | – | 101% | – | 110% | 95.6% | – | – | –
COc1ccc(/C=C/c2nc(NCCCN(C)C)c3ccccc3n2)cc1 | 73.6% | 103% | 82.7% | 83.9% | 33.2% | 0.889% (active) | 78% | 85.9% | 96.5% | -75.3% (active) | 25.9% | 18.7% | – | 55% | 65.8% | – | 47.5% | 91.2% | 97.3% | –
CC(C)c1cccc(C#N)c1 | 92.8% | 101% | 109% | 111% | 103% | – | 102% | 115% | 104% | 109% | 113% | 102% | 102% | 107% | 107% | 95.2% | 109% | 93.5% | 93.4% | 107%
ClCc1c(Cl)c(Cl)c(Cl)c(CCl)c1Cl | 82.8% | 35% | 94% | -28.8% (active) | 73.8% | – | 76.3% | -87.4% (active) | 14.8% | -20.8% (active) | -40.3% (active) | 47.8% | -75.9% (active) | 33.5% | 97.5% | 35.5% | 97.6% | 94.9% | 19.9% | -64.6% (active)
C=C(C)[C@@H]1CC[C@]2(C(=O)O)CC[C@]3(C)[C@H](CC[C@@H]4[C@@]5(C)C[C@@H](CC#Cc6ccc(C(C)=O)s6)[C@H](O)C(C)(C)[C@@H]5CC[C@]43C)[C@@H]12 | 60.9% | 77.1% | 41.3% | 50% | 42.7% | – | 58.6% | 59.5% | 57.2% | 34.7% | 82.6% | 91.9% | 74.3% | 61.6% | 48.9% | 76% | 83.4% | 6.44% (active) | 40.2% | 26%
CC(C)CCC(=O)[C@@H](C)[C@H]1[C@@H](OC2OCC(O)C(O)C2NS(C)(=O)=O)C[C@H]2[C@@H]3CC=C4C[C@@H](O)CC[C@]4(C)[C@H]3CC[C@]12C (some centres undefined) | 56.8% | 52.4% | 68.5% | 8.62% (active) | 12.1% | – | -32% (active) | -0.62% (active) | 49% | 2.65% (active) | 8.83% (active) | 43.8% | -65.1% (active) | 9.17% (active) | -60.9% (active) | -53.1% (active) | -41.2% (active) | 33.4% | -42.8% (active) | 20.7%
CN(C)N1C(=O)c2c(Cl)c(Cl)c(Cl)c(Cl)c2C1=O | 96.9% | 103% | 112% | 108% | 110% | – | 103% | 111% | 120% | 98.4% | 123% | 115% | 112% | 106% | 123% | 101% | 118% | 104% | 104% | 94.2%
O=[N+]([O-])c1ccc(N/N=C\c2ccc(O)cc2O)nc1 | 44.9% | 85% | 39.7% | 33.7% | 19.6% | – | 18.4% | 65.9% | 50.7% | 22.4% | 57.8% | 52.9% | 36.3% | 37.3% | 28.5% | 8.7% (active) | 37.5% | 25.6% | 41.3% | 10.9%
O/N=C/c1ccncc1 | 101% | 107% | 110% | 104% | 106% | – | 109% | 108% | 103% | 106% | 98.7% | 118% | 122% | 111% | 96% | 115% | 115% | 96.5% | 100% | 83.7%
Clc1ccc(-c2nc(-c3cccs3)no2)cc1 | 89.9% | 97.3% | 99.4% | 85.9% | 97.4% | – | 94.5% | 109% | 97.4% | 101% | 111% | 84.2% | 114% | 102% | 108% | 105% | 102% | 94.8% | 86.4% | 85.8%
C[C@@H]1CC2C3CCC4=CC(=O)C=C[C@]4(C)[C@@]3(Cl)[C@@H](O)C[C@]2(C)[C@@]1(OC(=O)c1ccco1)C(=O)CCl (some centres undefined) | 66.5% | 62.8% | 74.3% | 94.4% | 62.1% | – | 80.5% | 111% | 79% | 56.7% | 87.7% | 72.2% | 77.7% | 53.7% | 64.4% | 82% | 53% | 33.6% | 96.4% | 73.9%
CCOC(=O)Cn1c(-c2nonc2NC(=O)c2ccccc2F)nc2ccccc21 | 76.2% | 62.3% | 67.3% | 73.2% | 10.2% | – | 46.4% | 60.1% | 53.2% | 31.3% | 77.4% | 62.8% | 64.7% | 50% | 8.34% (active) | 61.5% | 44.7% | 24% | 72.1% | 47.6%
CCn1c(=O)c(C(=O)NCCCO)c(O)c2ccccc21 | 110% | 99.1% | 134% | 101% | 111% | – | 106% | 110% | 122% | 89.9% | 123% | 106% | -24.8% (active) | 94.3% | 110% | 124% | 96.8% | 103% | 125% | 101%
CCOC(=O)CCN(CCC(=O)OCC)c1ccccc1 | 101% | 98.4% | 110% | 86% | 111% | – | 105% | 93.7% | 111% | 121% | 120% | 111% | 81.3% | 93.6% | 107% | 86.6% | 92.4% | 99.6% | 96.4% | 89.8%
CCN(CC)CCNC(=O)C(F)(F)C(F)(F)C(F)(F)F | 114% | 93.7% | 114% | 95.6% | 111% | – | 87.2% | 102% | 115% | 109% | 124% | 104% | 98% | 103% | 101% | 97.7% | 90.7% | 104% | 111% | 110%
C#CCNc1nc(NCCNC(=O)CCl)nc(N(C)CCCCc2ccccc2)n1 | 84.7% | 71% | 96.4% | 94.3% | 107% | – | 97.5% | 91.2% | 101% | 95.1% | 60.3% | 90.7% | 93.5% | 94% | 99.4% | 78.5% | 106% | 119% | 113% | 25.4%
